Bioassay records: PubChem BioAssay, The Scripps Research Institute Molecular Screening Center
DAX1 inh-1 = DAX1 (NR0B1) inhibitors on StAR promoter, primary screen, cell-based, luminescence, SF-1 (NR5A1), full-length DAX-1; HEK293T StAR-luciferase reporter, SF-1/DAX-1 repression relief; inhibition, % at 6.8 µM; 370,000 tested, 1.1% active; AID 652010, 2013;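 active means inhibition above the mean over all tested compounds plus 3 SD, cut at about 3.6% in these data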;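 further: higher inhibition means more luminescence from relief of DAX-1 repression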
DAX1 inh-2 = DAX1 (NR0B1) inhibitors, primary screen, cell-based, HEK293, Gal4-DAX1, luciferase luminescence; Nuclear receptor subfamily 0 group B member 1 (Homo sapiens), P51843; inhibition, % at 6.75 µM; AID 504766, 2011; HEK293 Gal4-DAX1 luciferase reporter; 340,000 tested, 0.99% active;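 active means inhibition above the mean over all tested compounds plus 3 SD, cut at about 4.2% in these data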;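 further: inhibition shows as a rise in luminescence from relieved DAX1 repression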
Target sequence (P51843 207-470 limits assumed): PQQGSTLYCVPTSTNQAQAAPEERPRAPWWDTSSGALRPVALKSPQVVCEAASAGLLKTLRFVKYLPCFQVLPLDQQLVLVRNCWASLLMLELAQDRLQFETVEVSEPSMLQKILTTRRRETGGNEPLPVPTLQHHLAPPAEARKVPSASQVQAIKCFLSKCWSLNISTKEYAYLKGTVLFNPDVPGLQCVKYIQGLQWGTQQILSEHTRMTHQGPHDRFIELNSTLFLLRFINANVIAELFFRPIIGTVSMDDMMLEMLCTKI
hgDAF12 agonist = H. glycines DAF-12 receptor agonists, primary screen, cell-based, luminescence, HEK293, GAL4 fusion, UAS-luciferase | Nuclear hormone receptor DAF-12 (Heterodera glycines), GAL4 fusion | HEK293 GAL4-hgDAF12 UAS-luciferase reporter, agonist luminescence; normalized to butyrate control | activation, % at 6.8 µM | 370,000 tested, 1.8% active;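 active means activation above a cutoff set at the mean of all screened compounds plus 3 SD, cut at about 10% in these data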
ssDAF-12 act = S. stercoralis DAF-12 nuclear receptor activators, primary screen, cell-based, luminescence, HEK293, GRIP1 co-expression, lit1-tk-luc; HEK293 ssDAF-12/GRIP1 lit1-tk-luc reporter; % of 3 µM dafachronic acid response; activation, % at 6.8 µM; 370,000 tested, 1% active; AID 652126, 2013;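 active means activation above the mean over all tested compounds plus 3 SD, cut at about 0.9% in these data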
hcDAF12 agonist = H. contortus DAF-12 nuclear receptor activators, primary screen, cell-based, luminescence, HEK293, lit1-tk-luc reporter; activation, % at 6.8 µM; HEK293 hcDAF-12 lit1-tk-luc reporter; 0% DMSO, 100% Δ7-dafachronic acid; 370,000 tested, 1.4% active; AID 652067, 2013;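 active means activation above the mean of all tested compounds plus 3 SD, cut at about 5.5% in these data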
DAX1 conf = DAX1 (NR0B1) inhibitors relieving SF-1 repression, confirmation, cell-based, luminescence, HEK293T, full-length DAX-1, SF-1 activated StAR promoter. shares compounds with DAX1 inh-1. HEK293T StAR-promoter luciferase reporter, SF-1/DAX-1 repression. inhibition, % at 6.8 µM. 2,400 tested, 87% active. AID 652134, 2013;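 active means inhibition above the average of every tested compound plus 3 SD, cut at about 3.8% in these data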
SF1 mutant ctr = StAR reporter signal changes without DAX1, counter-screen for DAX1 inhibitor project, cell-based, luminescence, AF-2 mutant SF-1, transactivation. shares compounds with DAX1 inh-1. HEK293 StAR-luciferase, SF-1 AF2 mutant. inhibition, % at 6.8 µM. 2,400 tested, 78% active. AID 652136, 2013;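 active means inhibition above the mean of all tested compounds plus 3 SD, cut at about 3% in these data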
LXRb hcDAF ctr = LXR agonists, Gal4 luciferase reporter, confirmation, counter-screen for hcDAF-12 agonist project, cell-based, luminescence, HEK293, H. contortus campaign; shares compounds with hcDAF12 agonist; HEK293 Gal4-LXR tk-luc reporter, 24 h; normalized: DMSO 0%, positive control 100%; activation, % at 6.8 µM; 3,400 tested, under 10 active;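 active means mean percent activation of the reporter above a cutoff set as the average over tested compounds plus their standard deviation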
Target sequence (P55055 whole entry, looked up, the tested form may be a part): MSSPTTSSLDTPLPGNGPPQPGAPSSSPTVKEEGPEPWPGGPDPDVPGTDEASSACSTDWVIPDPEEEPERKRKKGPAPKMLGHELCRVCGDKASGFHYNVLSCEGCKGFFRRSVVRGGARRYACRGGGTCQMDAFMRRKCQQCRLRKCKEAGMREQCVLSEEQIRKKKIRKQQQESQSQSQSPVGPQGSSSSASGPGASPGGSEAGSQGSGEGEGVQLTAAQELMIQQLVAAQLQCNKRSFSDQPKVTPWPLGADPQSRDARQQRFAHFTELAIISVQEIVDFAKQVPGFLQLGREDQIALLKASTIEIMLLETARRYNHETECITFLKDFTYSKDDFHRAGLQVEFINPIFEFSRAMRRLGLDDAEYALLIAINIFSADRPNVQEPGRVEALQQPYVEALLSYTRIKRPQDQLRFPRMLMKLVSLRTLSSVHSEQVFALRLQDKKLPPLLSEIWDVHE
hcDAF12 ag = H. contortus DAF-12 receptor agonists, confirmation, cell-based, luminescence, HEK293, lit1-tk-luc, triplicate. shares compounds with hcDAF12 agonist. HEK293 hcDAF-12 lit1-tk-luc reporter; % of Δ7-dafachronic acid response. activation, % at 6.8 µM. 3,400 tested, 61% active. AID 743032, 2013;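 active means mean activation across triplicate tests above the threshold derived from the earlier primary screen, cut at about 5.5% in these data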
hgDAF12 conf = H. glycines DAF-12 receptor agonists, confirmation, cell-based, luminescence, HEK293, GAL4-LBD fusion; shares compounds with hgDAF12 agonist; activation, % at 6.8 µM; HEK293 GAL4-hgDAF12 luciferase reporter, agonist mode; percent of butyrate response; 3,300 tested, 80% active;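 active means mean activation over triplicate wells above the hit cutoff derived from the earlier primary screen, cut at about 11% in these data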
LXR ag 2 = LXR agonists, Gal4 luciferase reporter, confirmation, counter-screen for hgDAF-12 agonist project, cell-based, luminescence, HEK293, H. glycines campaign; shares compounds with hgDAF12 agonist; 24 h; activation, % at 6.8 µM; 3,300 tested, under 10 active; AID 743051, 2013;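 active means mean activation of the triplicate above a set limit carried over from the primary screen, none filed active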
A number is an active result; n = inactive; x = no result given. Sampled rows, rich in hits. Any-hit rate of the full collection: about 4.1%.

SMILES | DAX1 inh-1 | DAX1 inh-2 | hgDAF12 agonist | ssDAF-12 act | hcDAF12 agonist | DAX1 conf | SF1 mutant ctr | hgDAF12 conf | LXR ag 2 | others
CC(=O)Oc1ccc2c(=O)c(-c3ccccc3)coc2c1 | 5.9 | n | 13 | n | n | 6.5 | 4.0 | n | n
CCCCN1C(C)=CC(=C2C(=O)c3ccccc3C2=O)C=C1C | 6.7 | n | 22.1 | n | 7.5 | 6.1 | n | 11.6 | n | LXRb hcDAF ctr=n;hcDAF12 ag=10.6
CC(C)c1ccc(Nc2ncccc2C(=O)O)cc1 | 6.4 | n | 22 | n | 6.0 | 15 | 7.4 | 21 | n
CC1(Cc2ccccc2OC(F)(F)F)C(=O)Nc2ccc(-c3ccsc3)cc21 (stereo not drawn) | n | x | n | n | n | x | x | x | x
N=c1n(CC(=O)c2ccc(Br)s2)c2ccccc2n1Cc1ccccc1 | n | n | n | n | n | x | x | x | x
CN(c1ccc(O)cc1)c1nc(-c2cccs2)cs1 | 7.7 | n | 19 | n | n | 8.7 | 3.6 | 14 | n
CC1=C(C(=O)OCC2CCCO2)C(c2ccc(Cl)c(Cl)c2)NC(=O)N1 (stereo not drawn) | n | x | n | n | n | x | x | x | x
Cc1ccc(CN2CC(C(=O)Nc3cc(C)ccn3)CC2=O)cc1 (stereo not drawn) | 11.2 | n | 22.2 | n | n | 11.7 | 3.1 | 22.0 | n
COc1ccc(/C=C/c2nc3ccccc3n2Cc2ccc(OC)c(OC)c2)cc1 | 5.9 | n | 27 | 0.9 | 7.7 | 19 | 6.8 | 15 | n | LXRb hcDAF ctr=n;hcDAF12 ag=8.6
CC(C)c1ccc(/C=C/C(=O)Nc2nncs2)cc1 | 5.5 | n | 18.9 | n | 12.8 | 13.8 | 4.8 | 18.4 | n | LXRb hcDAF ctr=n;hcDAF12 ag=6.3
CCOC(=O)c1ccc2nc(NC(=O)c3ccco3)sc2c1 | n | n | n | n | n | x | x | x | x
O=C(NCSc1ccnc(SCNC(=O)c2ccccc2)n1)c1ccccc1 | n | n | n | n | n | x | x | x | x
Cc1cccc(C)c1-n1nnnc1C(c1cc2ccccc2o1)N1CCN(C/C=C/c2ccccc2)CC1 (stereo not drawn) | n | x | n | n | n | x | x | x | x
Cc1nc2ccc([N+](=O)[O-])cc2nc1C | n | n | n | n | n | x | x | x | x
CCOC(=O)c1sc2nc(NC(=O)C(C)(C)C)sc2c1C | 5.2 | n | 14 | n | n | 4.1 | n | n | n
COc1ccc(NC(=O)c2cccs2)cc1 | n | n | n | n | n | x | x | x | x
C/C(=N\NC(=O)c1ccoc1C)c1cccnc1 | 5.5 | n | 14.2 | n | n | n | n | n | n
COc1cccc(C(=O)N2CCC(Oc3cccnc3)CC2)c1 | n | x | n | n | n | x | x | x | x
CCCCCCN1C=CC(=C2C(=O)c3ccccc3C2=O)C=C1 | 9.4 | n | 14.1 | 1.1 | 8.6 | n | n | n | n | LXRb hcDAF ctr=n;hcDAF12 ag=6.1
N/C(=N\N=C\c1cccc(O)c1)c1nonc1N | 7.2 | n | 20.4 | 3.2 | 13.5 | 14.9 | 10.6 | 16.9 | n | LXRb hcDAF ctr=n;hcDAF12 ag=9.0
CCc1sc(C(=O)Nc2ncccc2O)cc1C | 21.9 | n | 21.8 | 1.0 | 7.9 | 15.0 | 6.2 | 25.7 | n | LXRb hcDAF ctr=n;hcDAF12 ag=7.9
O=C(Nc1cccc2ccccc12)c1ccc([N+](=O)[O-])cc1 | n | n | n | n | n | x | x | x | x
COC(=O)Cc1ccc2sc(-c3ccccc3)nc2c1 | 5.9 | n | 21.2 | 1.0 | 13.1 | 13.1 | 8.6 | 17.3 | n | LXRb hcDAF ctr=n;hcDAF12 ag=10.6
Cc1noc(C)c1-c1nc(CS(=O)(=O)c2ccc(Cl)cc2)no1 | n | n | n | n | n | x | x | x | x
C/C(=N/NC(=O)c1cccs1)c1ccc(N2CCOCC2)cc1 | 4.7 | n | 20 | n | 6.0 | n | n | n | n
SMILES | DAX1 inh-1 | DAX1 inh-2 | hgDAF12 agonist | ssDAF-12 act | hcDAF12 agonist | DAX1 conf | SF1 mutant ctr | hgDAF12 conf | LXR ag 2 | others
O=c1c2c(nc3cc(-c4cccc(Cl)c4)[nH]n13)CCC2 | 5.5 | n | 14.7 | n | n | 16.3 | 6.7 | 14.1 | n
Brc1ccc(-c2cn3nc4c(nc3n2)CCCC4)cc1 | 4.9 | n | 14.1 | n | 11.8 | 6.8 | 3.2 | 14.2 | n | LXRb hcDAF ctr=n;hcDAF12 ag=8.2
Oc1ccc(-c2[nH]ncc2-c2ccc(Cl)cc2)c(O)c1 | n | n | n | n | n | x | x | x | x
COc1ccc(NC(=O)c2sc3nc(C)cc(C)c3c2N)cc1 | n | n | n | n | n | x | x | x | x
Cc1[nH]c2ccccc2c1/C=N/Nc1nc(N2CCCCC2)nc(N2CCCCC2)n1 | n | n | n | n | n | x | x | x | x
CC(C)[C@H](NC(=O)OC(C)(C)C)C(=O)N1CCC(Oc2cccnc2)CC1 | n | x | n | n | n | x | x | x | x
c1ccc(-c2cn3ccccc3n2)cc1 | 5.0 | n | 14 | n | 8.9 | 12 | 8.7 | 15 | n | LXRb hcDAF ctr=n;hcDAF12 ag=7.4
Cc1ccc2nc(-c3ccc(NC(=S)NC4CC(C)(C)NC(C)(C)C4)cc3)sc2c1 | 7.5 | 4.4 | 19 | n | n | 12 | 10 | 17 | n
